Assay results reported in the supplement of paper PMC12669032.

Assays:
Experiment in all cases: growth AUC relative to DMSO control (median of replicates) (fraction); higher = more growth (less inhibition), active = hit call of the paper
Conditions in all cases: 20 µM; 24 h;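 active = AUC reduced over 20% with Padj below 0.05 in at least 2 of 3 replicates; inactive = otherwise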
Akkermansia muciniphila = tested on: Akkermansia muciniphila
In short: (§1)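 Starting at OD600 0.05, gut bacterial monocultures in mGAM were grown anaerobically at 37 °C with 20 µM compound (1% DMSO) under pierced gas-permeable seals. OD600 was read every hour for 24 h, and the lowest OD of each curve was set to 0. Area under the growth curve was normalised to the plate median of solvent-only wells, or to row and column medians on the industrial chemical plate, and the median of three biological replicates grown on separate days is given.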

Bacteroides caccae = tested on: Bacteroides caccae
In short: as §1

Bacteroides clarus = tested on: Bacteroides clarus
In short: as §1

Bacteroides dorei = tested on: Bacteroides dorei
In short: as §1

Bacteroides stercoris = tested on: Bacteroides stercoris
In short: as §1

[1] = tested on: Bacteroides thetaiotaomicron
In short: as §1

Bacteroides uniformis = tested on: Bacteroides uniformis
In short: as §1

[2] = tested on: Bifidobacterium longum subsp. longum
In short: as §1

Clostridium difficile = tested on: Clostridium difficile
In short: as §1

Collinsella aerofaciens = tested on: Collinsella aerofaciens
In short: as §1

Coprococcus comes = tested on: Coprococcus comes
In short: as §1

Escherichia coli ED1a = tested on: Escherichia coli ED1a
In short: as §1

Escherichia coli IAI1 = tested on: Escherichia coli IAI1
In short: as §1

Eubacterium rectale = tested on: Eubacterium rectale
In short: as §1

[3] = tested on: Fusobacterium nucleatum subsp. animalis
In short: as §1

Lactobacillus gasseri = tested on: Lactobacillus gasseri
In short: as §1

Lactobacillus paracasei = tested on: Lactobacillus paracasei
In short: as §1

Odoribacter splanchnicus = tested on: Odoribacter splanchnicus
In short: as §1

[4] = tested on: Parabacteroides distasonis
In short: as §1

Parabacteroides merdae = tested on: Parabacteroides merdae
In short: as §1

Measured: growth AUC

Oc1cc(Cl)cc(Cl)c1
inactive: Akkermansia muciniphila 1.04 | Bacteroides caccae 1.01 | Bacteroides clarus 1 | Bacteroides dorei 0.996 | Bacteroides stercoris 1.08 | [1] 0.917 | Bacteroides uniformis 1.01 | [2] 0.998 | Clostridium difficile 1 | Collinsella aerofaciens 1.01 | Coprococcus comes 1.02 | Escherichia coli ED1a 1 | Escherichia coli IAI1 1.02 | Eubacterium rectale 1.08 | [3] 1.1 | Lactobacillus gasseri 1.08 | Lactobacillus paracasei 0.957 | Odoribacter splanchnicus 1.03 | [4] 0.997 | Parabacteroides merdae 0.973

CCCOCCN(C(=O)CCl)c1c(CC)cccc1CC
inactive: Akkermansia muciniphila 1.11 | Bacteroides caccae 0.979 | Bacteroides clarus 0.981 | Bacteroides dorei 0.976 | Bacteroides stercoris 0.919 | [1] 0.95 | Bacteroides uniformis 0.895 | [2] 1.05 | Clostridium difficile 0.971 | Collinsella aerofaciens 0.972 | Coprococcus comes 0.988 | Escherichia coli ED1a 0.963 | Escherichia coli IAI1 0.985 | Eubacterium rectale 1.02 | [3] 0.945 | Lactobacillus gasseri 0.927 | Lactobacillus paracasei 1.12 | Odoribacter splanchnicus 1.02 | [4] 0.848 | Parabacteroides merdae 0.942

N#Cc1nn(-c2c(Cl)cc(C(F)(F)F)cc2Cl)c(N)c1C(F)(F)F
active: Bacteroides clarus 0.741 | Clostridium difficile 0.609 | [4] 0.791
inactive: Akkermansia muciniphila 1.08 | Bacteroides caccae 0.898 | Bacteroides dorei 0.773 | Bacteroides stercoris 0.626 | [1] 1.01 | Bacteroides uniformis 0.97 | [2] 0.858 | Collinsella aerofaciens 0.967 | Coprococcus comes 0.885 | Escherichia coli ED1a 0.986 | Escherichia coli IAI1 0.978 | Eubacterium rectale 1.01 | [3] 0.842 | Lactobacillus gasseri 0.801 | Lactobacillus paracasei 0.927 | Odoribacter splanchnicus 0.696 | Parabacteroides merdae 0.834

CCCSP(=O)(OCC)Oc1ccc(Br)cc1Cl (stereo not given)
inactive: Akkermansia muciniphila 0.944 | Bacteroides caccae 0.864 | Bacteroides clarus 0.95 | Bacteroides dorei 0.985 | Bacteroides stercoris 1.17 | [1] 0.901 | Bacteroides uniformis 0.881 | [2] 1.06 | Clostridium difficile 1.03 | Collinsella aerofaciens 0.972 | Coprococcus comes 1.01 | Escherichia coli ED1a 1.01 | Escherichia coli IAI1 1.04 | Eubacterium rectale 0.993 | [3] 1.11 | Lactobacillus gasseri 0.976 | Lactobacillus paracasei 1.1 | Odoribacter splanchnicus 1.04 | [4] 0.871 | Parabacteroides merdae 0.994

O=C(O)c1c(Cl)ccc2cc(Cl)cnc12
inactive: Akkermansia muciniphila 0.898 | Bacteroides caccae 1 | Bacteroides clarus 0.983 | Bacteroides dorei 0.992 | Bacteroides stercoris 0.987 | [1] 1.02 | Bacteroides uniformis 1 | [2] 0.961 | Clostridium difficile 0.959 | Collinsella aerofaciens 0.947 | Coprococcus comes 1 | Escherichia coli ED1a 1 | Escherichia coli IAI1 0.969 | Eubacterium rectale 0.942 | [3] 1.02 | Lactobacillus gasseri 1.07 | Lactobacillus paracasei 0.934 | Odoribacter splanchnicus 0.988 | [4] 0.986 | Parabacteroides merdae 0.987

CCNc1nc(NC(C)C)nc(OC)n1
inactive: Akkermansia muciniphila 1.15 | Bacteroides caccae 0.971 | Bacteroides clarus 1.02 | Bacteroides dorei 0.941 | Bacteroides stercoris 1.03 | [1] 1 | Bacteroides uniformis 0.969 | [2] 1.01 | Clostridium difficile 0.981 | Collinsella aerofaciens 0.962 | Coprococcus comes 1.02 | Escherichia coli ED1a 1 | Escherichia coli IAI1 0.999 | Eubacterium rectale 1.05 | [3] 1.05 | Lactobacillus gasseri 0.911 | Lactobacillus paracasei 0.969 | Odoribacter splanchnicus 1.01 | [4] 0.922 | Parabacteroides merdae 0.982

Cc1cc(C)nc(Nc2ccccc2)n1
inactive: Akkermansia muciniphila 0.869 | Bacteroides caccae 0.98 | Bacteroides clarus 0.957 | Bacteroides dorei 1 | Bacteroides stercoris 0.987 | [1] 0.957 | Bacteroides uniformis 0.97 | [2] 1 | Clostridium difficile 0.983 | Collinsella aerofaciens 0.999 | Coprococcus comes 0.986 | Escherichia coli ED1a 1.01 | Escherichia coli IAI1 0.974 | Eubacterium rectale 0.983 | [3] 1.01 | Lactobacillus gasseri 1.09 | Lactobacillus paracasei 0.988 | Odoribacter splanchnicus 0.965 | [4] 1 | Parabacteroides merdae 0.971

ClC1C(Cl)C(Cl)C(Cl)C(Cl)C1Cl (mixture of isomers)
inactive: Akkermansia muciniphila 0.921 | Bacteroides caccae 0.981 | Bacteroides clarus 0.932 | Bacteroides dorei 1.01 | Bacteroides stercoris 0.826 | [1] 0.986 | Bacteroides uniformis 0.916 | [2] 0.921 | Clostridium difficile 0.982 | Collinsella aerofaciens 1 | Coprococcus comes 1.03 | Escherichia coli ED1a 1.01 | Escherichia coli IAI1 0.981 | Eubacterium rectale 0.936 | [3] 0.966 | Lactobacillus gasseri 1.08 | Lactobacillus paracasei 1 | Odoribacter splanchnicus 0.935 | [4] 1.04 | Parabacteroides merdae 0.949

CCOC(=O)c1ccccc1S(=O)(=O)NC(=O)Nc1nc(Cl)cc(OC)n1
inactive: Akkermansia muciniphila 1.1 | Bacteroides caccae 0.991 | Bacteroides clarus 1.03 | Bacteroides dorei 0.933 | Bacteroides stercoris 0.97 | [1] 1.01 | Bacteroides uniformis 0.962 | [2] 1.4 | Clostridium difficile 1.03 | Collinsella aerofaciens 0.993 | Coprococcus comes 0.988 | Escherichia coli ED1a 1.03 | Escherichia coli IAI1 1.02 | Eubacterium rectale 1.05 | [3] 1.07 | Lactobacillus gasseri 0.969 | Lactobacillus paracasei 1.05 | Odoribacter splanchnicus 1.1 | [4] 1.07 | Parabacteroides merdae 1.04

CCCOP(=S)(OCCC)SCC(=O)N1CCCCC1C (stereo not given)
active: [4] 0.676
inactive: Akkermansia muciniphila 0.978 | Bacteroides caccae 0.956 | Bacteroides clarus 0.953 | Bacteroides dorei 0.968 | Bacteroides stercoris 0.892 | [1] 0.873 | Bacteroides uniformis 0.9 | [2] 1.06 | Clostridium difficile 1.02 | Collinsella aerofaciens 1.06 | Coprococcus comes 0.943 | Escherichia coli ED1a 0.985 | Escherichia coli IAI1 1 | Eubacterium rectale 1 | [3] 1.08 | Lactobacillus gasseri 0.891 | Lactobacillus paracasei 1.02 | Odoribacter splanchnicus 1.01 | Parabacteroides merdae 0.955

O.[Br-].[Br-].c1cc[n+]2c(c1)-c1cccc[n+]1CC2
inactive: Akkermansia muciniphila 0.784 | Bacteroides clarus 0.992 | Bacteroides dorei 0.996 | Bacteroides stercoris 1.01 | [1] 1.01 | Bacteroides uniformis 0.984 | [2] 1.02 | Clostridium difficile 0.912 | Collinsella aerofaciens 0.995 | Coprococcus comes 0.988 | Escherichia coli ED1a 1.03 | Escherichia coli IAI1 0.95 | Eubacterium rectale 1.21 | [3] 0.996 | Lactobacillus gasseri 1.11 | Lactobacillus paracasei 1.01 | Odoribacter splanchnicus 0.937 | Parabacteroides merdae 0.967
active: Bacteroides caccae 0.612 | [4] 0.781

CS(=O)(=O)c1ccc(C(=O)C2C(=O)CCCC2=O)c(Cl)c1COCC(F)(F)F
inactive: Akkermansia muciniphila 1.07 | Bacteroides caccae 1.02 | Bacteroides clarus 0.988 | Bacteroides dorei 0.999 | Bacteroides stercoris 1.02 | [1] 0.989 | Bacteroides uniformis 0.989 | [2] 1.01 | Clostridium difficile 0.979 | Collinsella aerofaciens 1.03 | Coprococcus comes 1.01 | Escherichia coli ED1a 1.01 | Escherichia coli IAI1 0.994 | Eubacterium rectale 1.04 | [3] 1.05 | Lactobacillus gasseri 0.917 | Lactobacillus paracasei 0.989 | Odoribacter splanchnicus 1.14 | [4] 0.944 | Parabacteroides merdae 1.01

Clc1ccc(C(c2ccc(Cl)cc2)C(Cl)(Cl)Cl)cc1
inactive: Akkermansia muciniphila 1.1 | Bacteroides caccae 0.934 | Bacteroides dorei 0.955 | [1] 0.866 | [2] 0.886 | Clostridium difficile 0.943 | Collinsella aerofaciens 0.869 | Coprococcus comes 0.964 | Escherichia coli ED1a 0.963 | Escherichia coli IAI1 0.979 | Eubacterium rectale 0.878 | [3] 0.916 | Lactobacillus gasseri 0.487 | Lactobacillus paracasei 0.908 | Odoribacter splanchnicus 0.709
active: Bacteroides clarus 0.763 | Bacteroides stercoris 0.127 | Bacteroides uniformis 0.798 | [4] 0.258 | Parabacteroides merdae 0.69

COP(=S)(OC)Oc1ccc(SC)c(C)c1
inactive: Akkermansia muciniphila 0.903 | Bacteroides caccae 0.943 | Bacteroides clarus 0.952 | Bacteroides dorei 1 | Bacteroides stercoris 0.995 | [1] 1.03 | Bacteroides uniformis 0.977 | [2] 0.963 | Clostridium difficile 1.03 | Collinsella aerofaciens 0.977 | Coprococcus comes 1.02 | Escherichia coli ED1a 0.997 | Escherichia coli IAI1 0.987 | Eubacterium rectale 0.878 | [3] 1.08 | Lactobacillus gasseri 1.01 | Lactobacillus paracasei 1.02 | Odoribacter splanchnicus 1 | [4] 0.915 | Parabacteroides merdae 0.953

CCNc1nc(Cl)nc(NCC)n1
inactive: Akkermansia muciniphila 0.894 | Bacteroides caccae 1 | Bacteroides clarus 1.01 | Bacteroides dorei 1.02 | Bacteroides stercoris 1.02 | [1] 1.01 | Bacteroides uniformis 1.01 | [2] 1.05 | Clostridium difficile 1.01 | Collinsella aerofaciens 1.04 | Coprococcus comes 1.01 | Escherichia coli ED1a 1.05 | Escherichia coli IAI1 1.03 | Eubacterium rectale 0.961 | [3] 0.977 | Lactobacillus gasseri 1.09 | Lactobacillus paracasei 1 | Odoribacter splanchnicus 0.998 | [4] 1.01 | Parabacteroides merdae 1.01

O=C(NC(=O)c1c(F)cccc1F)Nc1cc(Cl)c(Oc2ncc(C(F)(F)F)cc2Cl)c(Cl)c1
inactive: Akkermansia muciniphila 1.02 | Bacteroides caccae 0.996 | Bacteroides clarus 0.997 | Bacteroides dorei 0.988 | Bacteroides stercoris 1.07 | [1] 1.03 | Bacteroides uniformis 0.977 | [2] 1.14 | Clostridium difficile 1 | Collinsella aerofaciens 1.11 | Coprococcus comes 1.02 | Escherichia coli ED1a 1.02 | Escherichia coli IAI1 0.991 | Eubacterium rectale 1.01 | [3] 1.02 | Lactobacillus gasseri 1.16 | Lactobacillus paracasei 1.02 | Odoribacter splanchnicus 1.02 | [4] 1.02 | Parabacteroides merdae 1.02
